This is part of a sample that, as a whole, favours compounds with a hit. Of some 79,000 tested, about 15% had one in any assay. Activity calls are given as the source filed them. No stated cut-off is given here; in the data, active means growth inhibition above about 70%; inactive means the rest.
Key:
[1] = NCI Yeast Anticancer Drug Screen. Data for the rad52 strain (AID 147);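 further: 0% = growth of vehicle-treated control cultures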; conditions: S. cerevisiae rad52 mutant growth inhibition, active compounds read high
Procedure, shortened: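 Measured: yeast growth inhibition. System: strain with a defined DNA damage repair alteration. Reference: vehicle-treated control cultures.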

[2] = NCI Yeast Anticancer Drug Screen. Data for the wt1 strain (AID 149);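 further: 0% = growth of vehicle-treated wt1 cultures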; conditions: S. cerevisiae wt1 strain (SPY 50644) growth inhibition, active compounds read high
Procedure, shortened: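 Growth inhibition read against vehicle controls after compound exposure of the wt1 yeast strain.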

[3] = NCI Yeast Anticancer Drug Screen. Data for the rad50EPP+ strain (AID 151);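 further: 0% = growth of vehicle-treated control cultures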; conditions: S. cerevisiae rad50 mutant strain, active compounds read high
Procedure, shortened: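 One strain with a rad50 alteration (rad50EPP+) was compound-treated, its growth then compared to that of vehicle controls.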

[4] = NCI Yeast Anticancer Drug Screen. Data for the mgt1 strain (AID 153); conditions: S. cerevisiae mgt1 mutant growth inhibition, active compounds read high
Procedure, shortened: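 After exposure of the mgt1 yeast mutant to compound, growth was measured and reported as inhibition compared with vehicle controls.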

[5] = NCI Yeast Anticancer Drug Screen. Data for the rad50 strain (AID 155);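 further: 0% = growth of vehicle-only cultures of the same strain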; conditions: S. cerevisiae rad50 strain growth inhibition, active compounds read high
Procedure, shortened: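 Readout: growth inhibition relative to vehicle-treated cultures. Compound exposure was carried out in a genetically defined yeast strain deficient in DNA damage repair.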

[6] = NCI Yeast Anticancer Drug Screen. Data for the mec2-1 strain (AID 157); conditions: S. cerevisiae mec2-1 strain, active compounds read high
Procedure, shortened: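 Test agents were screened against the mec2-1 yeast strain, with defined DNA repair or cell cycle alteration. Growth was scored as inhibition against vehicle-only controls.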

[7] = NCI Yeast Anticancer Drug Screen. Data for the rad14 strain (AID 159);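 further: 0% = growth of vehicle-treated control cultures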; conditions: S. cerevisiae rad14 strain growth inhibition, active compounds read high
Procedure, shortened: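 Growth inhibition vs vehicle controls; genetically altered yeast strain (DNA damage repair defect) treated with test compounds.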

[8] = NCI Yeast Anticancer Drug Screen. Data for the sgs1 mgt1 strain (AID 161);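 further: 0% = growth of cultures given vehicle only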; conditions: S. cerevisiae sgs1 mgt1 strain, active compounds read high
Procedure, shortened: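 Test agents were incubated with a DNA-repair-mutant yeast strain. Growth was then read and compared against vehicle-treated controls.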

[9] = NCI Yeast Anticancer Drug Screen. Data for the CLN2oe strain (AID 163);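 further: 0% = growth of vehicle-only control cultures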; conditions: S. cerevisiae CLN2oe strain, active compounds read high
Procedure, shortened: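 Here, growth inhibition in a cell-cycle-altered yeast strain after compound exposure was quantified against vehicle control growth.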

[10] = NCI Yeast Anticancer Drug Screen. Data for the cln2 rad14 strain (AID 165);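 further: 0% = growth equal to vehicle treated cultures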; conditions: S. cerevisiae cln2 rad14 strain, active compounds read high
Procedure, shortened: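 Growth of compound-exposed yeast (cln2 rad14 genotype) measured and expressed as inhibition relative to vehicle.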

[11] = NCI Yeast Anticancer Drug Screen. Data for the bub3 strain (AID 167); conditions: S. cerevisiae bub3 mutant strain, active compounds read high
Procedure, shortened: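 Readout: yeast growth inhibition, expressed relative to vehicle-only wells. The test organism is a mutant strain from a panel with lesions in DNA repair or checkpoint genes.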

[12] = NCI Yeast Anticancer Drug Screen. Data for the wt2 strain (AID 169);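 further: 0% = growth of vehicle-treated yeast cultures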; conditions: S. cerevisiae wt2 strain growth inhibition, active compounds read high
Procedure, shortened: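 Genetically defined yeast strains from a DNA-repair/cell-cycle panel were used. Compound-exposed yeast growth was measured, and the inhibition was calculated relative to vehicle treatment.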

[13] = NCI Yeast Anticancer Drug Screen. Data for the mlh1 strain (AID 171);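 further: 0% = growth of vehicle-treated control cultures of the same strain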; conditions: S. cerevisiae mlh1 strain growth inhibition, active compounds read high
Procedure, shortened: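 Here the genetically defined yeast mutant is grown with each compound, and the extent to which its growth falls below that of vehicle-exposed cells is reported.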

[14] = NCI Yeast Anticancer Drug Screen. Data for the mlh1 rad18 strain (AID 175); conditions: S. cerevisiae mlh1 rad18 strain growth inhibition, active compounds read high
Procedure, shortened: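 In this whole-cell yeast screen, a strain with altered DNA damage repair is challenged with compound, and its growth is measured against matched vehicle-treated controls.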

[15] = NCI Yeast Anticancer Drug Screen. Data for the rad18 strain (AID 177); conditions: S. cerevisiae rad18 mutant growth inhibition, active compounds read high
Procedure, shortened: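 Screen uses a yeast strain with a defined lesion in DNA damage repair; compound effect is read as loss of growth compared to untreated vehicle cultures.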

[16] = NCI Yeast Anticancer Drug Screen. Data for the sgs1 strain (AID 173);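 further: 0% = growth of vehicle-only control cultures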; conditions: S. cerevisiae sgs1 mutant, active compounds read high
Procedure, shortened: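 Relative growth inhibition, referenced to vehicle, was determined in a yeast strain with a defined alteration affecting DNA damage repair or cell cycle control after compound exposure.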

[17] = at 5.0 µM (retest, dose inferred, filed as 0.5)
[18] = at 50.0 µM (retest, dose inferred, filed as 5.0)

Measured: growth inhibition

[N-]=N[N+]#I1OC(C(F)(F)F)(C(F)(F)F)c2ccccc21
inactive: [1]; at 1.2 µM 44% | [2]; at 1.2 µM 17% | [3]; at 1.2 µM 3% | [3]; at 3.7 µM 13% | [3]; at 11.0 µM 42% | [4]; at 1.2 µM 38% | [5]; at 1.2 µM 58% | [5]; [17] 7% | [6]; at 1.2 µM 45% | [6]; [17] 2% | [7]; at 1.2 µM 27% | [9]; at 1.2 µM 40% | [10]; [17] 47% | [11]; at 1.2 µM 28% | [12]; at 1.2 µM 18% | [13]; at 1.2 µM 53% | [14]; [17] 34% | [15]; at 1.2 µM 62%
active: [1]; at 3.7 µM 82% | [1]; at 11.0 µM 97% | [1]; at 33.0 µM 99% | [1]; at 100.0 µM 100% | [2]; at 3.7 µM 84% | [2]; at 11.0 µM 99% | [2]; at 33.0 µM 99% | [2]; at 100.0 µM 99% | [3]; at 33.0 µM 93% | [3]; at 100.0 µM 99% | [4]; at 3.7 µM 88% | [4]; at 11.0 µM 99% | [4]; at 33.0 µM 100% | [4]; at 100.0 µM 100% | [5]; at 3.7 µM 90% | [5]; at 11.0 µM 97% | [5]; at 33.0 µM 100% | [5]; [18] 99% | [5]; at 50.0 µM 91.7% | [5]; at 100.0 µM 100% | [6]; at 3.7 µM 91% | [6]; at 11.0 µM 99% | [6]; at 33.0 µM 100% | [6]; [18] 99% | [6]; at 50.0 µM 93.7% | [6]; at 100.0 µM 99% | [7]; at 3.7 µM 90% | [7]; at 11.0 µM 99% | [7]; at 33.0 µM 100% | [7]; at 100.0 µM 99% | [8]; [17] 81% | [8]; [18] 98% | [8]; at 50.0 µM 92.8% | [9]; at 3.7 µM 81% | [9]; at 11.0 µM 98% | [9]; at 33.0 µM 99% | [9]; at 100.0 µM 98% | [10]; [18] 98% | [10]; at 50.0 µM 92% | [11]; at 3.7 µM 83% | [11]; [17] 91% | [11]; at 11.0 µM 99% | [11]; at 33.0 µM 100% | [11]; [18] 98% | [11]; at 50.0 µM 92.8% | [11]; at 100.0 µM 97% | [12]; at 3.7 µM 76% | [12]; at 11.0 µM 98% | [12]; at 33.0 µM 99% | [12]; at 100.0 µM 99% | [13]; at 3.7 µM 90% | [13]; at 11.0 µM 98% | [13]; at 33.0 µM 99% | [13]; at 100.0 µM 99% | [14]; [18] 99% | [14]; at 50.0 µM 92% | [15]; at 3.7 µM 89% | [15]; at 11.0 µM 98% | [15]; at 33.0 µM 99% | [15]; at 100.0 µM 99%

CCc1ncnc2cc(OCC3CO3)c(OC)cc12 (stereo unspecified)
active: [1]; at 33.0 µM 82% | [1]; at 100.0 µM 87% | [3]; at 100.0 µM 74% | [5]; [17] 72% | [5]; at 11.0 µM 72% | [5]; at 33.0 µM 85% | [5]; [18] 92% | [5]; at 50.0 µM 84.3% | [5]; at 100.0 µM 91% | [6]; at 33.0 µM 75% | [6]; [18] 92% | [6]; at 50.0 µM 89.4% | [6]; at 100.0 µM 91% | [7]; at 33.0 µM 85% | [7]; at 100.0 µM 94% | [8]; [17] 79% | [8]; [18] 93% | [8]; at 50.0 µM 82.7% | [10]; [18] 79% | [10]; at 50.0 µM 79.1% | [12]; at 100.0 µM 72% | [16]; at 11.0 µM 70% | [16]; at 33.0 µM 82% | [16]; at 100.0 µM 91% | [14]; [17] 90% | [14]; [18] 95% | [14]; at 50.0 µM 81.2% | [15]; at 1.2 µM 73% | [15]; at 3.7 µM 84% | [15]; at 11.0 µM 92% | [15]; at 33.0 µM 91% | [15]; at 100.0 µM 93%
inactive: [1]; at 1.2 µM 7% | [1]; at 3.7 µM 46% | [1]; at 11.0 µM 66% | [2]; at 1.2 µM -9% | [2]; at 3.7 µM 8% | [2]; at 11.0 µM 3% | [2]; at 33.0 µM 6% | [2]; at 100.0 µM 20% | [3]; at 1.2 µM 8% | [3]; at 3.7 µM 31% | [3]; at 11.0 µM 31% | [3]; at 33.0 µM 47% | [4]; at 1.2 µM -14% | [4]; at 3.7 µM -8% | [4]; at 11.0 µM -3% | [4]; at 33.0 µM 22% | [4]; at 100.0 µM 48% | [5]; at 1.2 µM 23% | [5]; at 3.7 µM 44% | [6]; at 1.2 µM 2% | [6]; at 3.7 µM 6% | [6]; [17] 26% | [6]; at 11.0 µM 22% | [7]; at 1.2 µM 0% | [7]; at 3.7 µM 1% | [7]; at 11.0 µM 46% | [9]; at 1.2 µM 20% | [9]; at 3.7 µM 15% | [9]; at 11.0 µM 27% | [9]; at 33.0 µM 30% | [9]; at 100.0 µM 52% | [10]; [17] 17% | [11]; at 1.2 µM 17% | [11]; at 3.7 µM -7% | [11]; [17] 10% | [11]; at 11.0 µM 2% | [11]; at 33.0 µM 12% | [11]; [18] 47% | [11]; at 50.0 µM 17.9% | [11]; at 100.0 µM 43% | [12]; at 1.2 µM -26% | [12]; at 3.7 µM -15% | [12]; at 11.0 µM -14% | [12]; at 33.0 µM 13% | [16]; at 1.2 µM 31% | [16]; at 3.7 µM 53%

From PubChem BioAssay (NCI)
